# In PubChem BioAssay (NCATS):
# Inconclusive results are not listed. Calls of active or inactive are those of the source. Unless noted, the call rests on the fitted dose curve.
# Legend:
# [1] = biological target: Lysosomal acid glucosylceramidase (Homo sapiens) (UniProt P04062); test: Glucocerebrosidase-p2 (AID 348; in the data active means potency below about 10 µM; further: potency means the concentration at half of the fitted maximal effect); conditions: purified GBA, blue fluorogenic substrate, 40 min
# Method in brief: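 Compounds titrated from 0.6 nM upwards against 0.2 nM enzyme in pH 5.9 citric acid/KH2PO4, taurocholate, tween-20; blue fluorogenic substrate 80 uM, 40 min room temperature, stopped and read Ex 365/Em 440 for AC50.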
# [2] = AP1 Signaling Pathway (AID 357; active means well fitted curve in either direction with a large enough effect, not every such curve was filed as active;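 further: ME-180 reporter cells stimulated with EGF at its EC50 level; on the % scale 0 is the no-effect control and ±100 the full control effect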); conditions: ME-180 AP-1-bla reporter, EGF-induced, beta-lactamase ratio, 5 h; at 7.69 µM (top of the series) unless noted
# Method in brief: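 Modulation of EGF-driven AP-1 transcription was assessed with a beta-lactamase reporter in ME-180 cells. Compound and EC50 EGF were co-incubated 5 hours at 37 °C before 2.5-hour CCF4 loading at room temperature and dual-emission reading.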
# [3] = biological target: Cytochrome P450 1A2 (Homo sapiens) (UniProt P05177); test: p450-cyp1a2 (AID 410); conditions: recombinant CYP1A2, luciferin-ME demethylation, luminescence; series mostly up to 57 µM; further: potency means the concentration at half of the fitted maximal effect
# Method in brief: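 Luminescent readout of luciferin formed from Luciferin-ME by human CYP1A2; data normalized against complete inhibition by 57 uM furafylline. Enzyme 20nM, substrate 100uM at Km, 100mM KPO4 buffer, 60 min reaction at room temperature.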
# [4] = Stat Signaling Pathway (AID 446; active means well fitted curve in either direction with a large enough effect, not every such curve was filed as active;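 further: ME-180 cervical cancer cells given 40 pM IL-6 alongside compound; SIE-controlled beta-lactamase reporter measured as 460/530 nm FRET emission ratio; on the % scale 0 is the no-effect control and ±100 the full control effect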); conditions: ME-180 SIE beta-lactamase reporter, IL-6 stimulated, 5 h
# Method in brief: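 Screening format detects activators and inhibitors alike: ME-180 SIE-bla cells stimulated at 40 pM IL-6 for 5 hrs with compound, then dual-emission beta-lactamase read at 405 nm excitation.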
# [5] = biological target: Glucocorticoid receptor (Homo sapiens) (UniProt P04150); test: GR-EFC Redistribution (AID 451); conditions: CHO-K1 GR-EFC translocation, beta-gal luminescence, 2 h; further: potency means the concentration at half of the fitted maximal effect
# Method in brief: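 CHO-K1 cells stably expressing nuclear-localized β-gal enzyme acceptor and GR fused C-terminally to the enzyme donor fragment; ligand-driven nuclear translocation restores β-gal by complementation. Compounds titrated up to 46 uM final, 2 h at 37 °C; luminescence read.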
# [6] = biological target: Mitogen-activated protein kinase 10 (Mus musculus) (UniProt Q61831); test: JNK3 AlphaScreen Assay (AID 530; active means well fitted curve in either direction with a large enough effect, not every such curve was filed as active;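 further: kinase came from lysate of stimulated human HepG2 cells; signal reports phosphorylation of biotinylated GST-cJun 1-79 at Ser73 with 10 µM ATP; on the % scale 0 is the no-effect control and ±100 the full control effect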); conditions: JNK3 lysate, c-Jun phosphorylation; series mostly up to 57.1 µM
# Method in brief: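 Inhibitors reduce antibody binding to phosphorylated biotin-cJun, lowering AlphaScreen luminescence. Lysates from HepG2 cells pre-activated by IL-1beta plus TNF-alpha supplied JNK3; compounds were titrated.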
# [7] = biological target: Cytochrome P450 3A4 (Homo sapiens) (UniProt P08684); test: qHTS Assay for Inhibitors and Substrates of Cytochrome P450 3A4 (AID 884; active means well fitted curve in the direction sought with a large enough effect; an effect the other way counts as inactive or inconclusive; further: potency means the concentration at half of the fitted maximal effect; nearly all actives have a fitted effect of over 50% in size); conditions: recombinant CYP3A4, Luciferin-PPXE luminescence; series mostly up to 57.1 µM
# Method in brief: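 20 nM human CYP3A4 with 25 uM Luciferin-PPXE (at KM) in 200 mM KPO4, preincubated 10 min with compound; NADPH regeneration started a 60 min RT reaction. Luciferin detected by luminescence, normalized to 57 uM ketoconazole as full inhibition.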
# [8] = biological target: Cytochrome P450 3A4 (Homo sapiens) (UniProt P08684); test: qHTS Assay for Activators of Cytochrome P450 3A4 (AID 885; active means well fitted curve in the direction sought with a large enough effect; an effect the other way counts as inactive or inconclusive; further: nearly all actives have a fitted effect of over 65% in size); conditions: recombinant CYP3A4, Luciferin-PPXE luminescence, 60 min; series mostly up to 57.1 µM
# Method in brief: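 Steps: enzyme/substrate mix dispensed; compound added, 10 min RT; NADPH regeneration solution added, 60 min RT; luciferin detection buffer stops reaction; 20 min later luminescence measured.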
# [9] = qHTS Assay for Lipid Storage Modulators (AID 1519); conditions: Drosophila S3 cells, BODIPY lipid droplet/cell ratio, laser cytometry, cells loaded with oleic acid
# Method in brief: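 Cells seeded at 5,000 per well were treated with compounds over a concentration series and loaded with oleic acid (400 uM, as added). Lipid droplet fluorescence (488 nm excitation, 500-530 nm channel) was read by laser-scanning cytometry and normalized to 20 uM Triacsin C.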
# [10] = NFAT Signaling Pathway (AID 444; active means well fitted curve in either direction with a large enough effect, not every such curve was filed as active;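 further: carbachol stimulus at about its EC50 of 1 µM final; on the % scale 0 is the no-effect control and ±100 the full control effect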); conditions: Jurkat NFAT-bla M1, carbachol, beta-lactamase ratio, 5 h; at 7.69 µM (top of the series) unless noted
# Method in brief: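 Jurkat cells carrying an NFAT-driven β-lactamase reporter and co-transfected muscarinic M1 receptor were treated with compound plus carbachol (1 uM final, an EC50 level) for 5 h at 37 °C. CCF4 loading followed for 1 h at RT; 460/530 nm ratio gave %activity.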
# [11] = biological target: 3',5'-cyclic-AMP phosphodiesterase 4B (Homo sapiens) (UniProt Q07343); test: qHTS Assay for Inhibitors of PDE-IV (AID 607; active means well fitted activation curve with a large enough effect in the main read-out, with a control signal flat, not every such curve was filed as active; further: % of control where 0% means no effect); conditions: HEK293 ACTOne CNG channel cells, membrane potential fluorescence; series mostly up to 22.9 µM
# Method in brief: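 The readout is membrane depolarisation from a cAMP-sensing CNG channel, detected with a potential dye at ex 535/em 590. Cells were HEK293-derived (endogenous PDE-IV) at 1000 cells/well, titrated up to 22.9 uM final.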
# [12] = biological target: Glucocorticoid receptor (Homo sapiens) (UniProt P04150); test: GR-GFP Redistribution (AID 450;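 active means compounds whose dose series gives a full or clear partial fitted curve of increased nuclear translocation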; further: potency means the concentration at half of the fitted maximal effect); conditions: U2OS GR-GFP nuclear translocation, laser cytometry, 2 h
# [13] = Confirmation and Secondary Assay for Modulators of Hemoglobin Beta Chain Splicing at IVS2 654 locus (AID 910; active means well fitted curve in the direction sought with a large enough effect; an effect the other way counts as inactive or inconclusive;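 further: per-well total GFP intensity by laser scanning cytometry after 2-day treatment; % of control where 0% means no effect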); conditions: HeLa EGFP-654 splicing reporter, GFP fluorescence, 48 h; series mostly up to 38.3 µM
# Method in brief: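 HeLa cells stably carrying EGFP interrupted by mutant beta-globin IVS2-654 intron (CMV-driven) were treated with compound for 2 days at 37C; corrected splicing was scored as total peak GFP intensity per well (488 nm excitation, 500-520 nm emission).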
# [14] = Confirmation and Secondary Assay for Modulators of Hemoglobin Beta Chain Splicing at IVS2 705 locus (AID 930; active means well fitted curve in the direction sought with a large enough effect; an effect the other way counts as inactive or inconclusive;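 further: HeLa cells stably expressing the EGFP-705 splicing reporter; GFP fluorescence per well restored by corrected splicing of the IVS2-705 intron in EGFP; % of control where 0% means no effect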); conditions: HeLa EGFP-705 splicing reporter, GFP fluorescence, 48 h; series mostly up to 38.3 µM
# Method in brief: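 Fluorescence gain (488 nm laser, 500-520 nm PMT) reflects restored correct splicing of a mutant IVS2-705 intron inside EGFP in stably transfected HeLa cells after 2-day compound treatment.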
# [15] = qHTS profiling for inhibitors of Plasmodium falciparum proliferation (AID 504749; active means well fitted curve in the direction sought with a large enough effect; an effect the other way counts as inactive or inconclusive;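 further: 0% = DMSO vehicle and full inhibition = artemisinin control; nearly all actives have a fitted effect of over 60% in size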); conditions: P. falciparum in erythrocytes, SYBR Green DNA, 72 h, at 12.8 µM (top of the series)
# Method in brief: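 Parasite proliferation within erythrocytes, 72 h exposure. Endpoint: SYBR Green I fluorescence after overnight lysis at room temperature. Controls: 0.29 uM artemisinin, DMSO.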
# [16] = at 7.69 µM (top of the series) unless noted
# [17] = measured here: cell count channel max response
# [18] = measured here: lipid channel max response
# Chain of 3',5'-cyclic-AMP phosphodiesterase 4B (Homo sapiens) (Q07343 whole entry, looked up): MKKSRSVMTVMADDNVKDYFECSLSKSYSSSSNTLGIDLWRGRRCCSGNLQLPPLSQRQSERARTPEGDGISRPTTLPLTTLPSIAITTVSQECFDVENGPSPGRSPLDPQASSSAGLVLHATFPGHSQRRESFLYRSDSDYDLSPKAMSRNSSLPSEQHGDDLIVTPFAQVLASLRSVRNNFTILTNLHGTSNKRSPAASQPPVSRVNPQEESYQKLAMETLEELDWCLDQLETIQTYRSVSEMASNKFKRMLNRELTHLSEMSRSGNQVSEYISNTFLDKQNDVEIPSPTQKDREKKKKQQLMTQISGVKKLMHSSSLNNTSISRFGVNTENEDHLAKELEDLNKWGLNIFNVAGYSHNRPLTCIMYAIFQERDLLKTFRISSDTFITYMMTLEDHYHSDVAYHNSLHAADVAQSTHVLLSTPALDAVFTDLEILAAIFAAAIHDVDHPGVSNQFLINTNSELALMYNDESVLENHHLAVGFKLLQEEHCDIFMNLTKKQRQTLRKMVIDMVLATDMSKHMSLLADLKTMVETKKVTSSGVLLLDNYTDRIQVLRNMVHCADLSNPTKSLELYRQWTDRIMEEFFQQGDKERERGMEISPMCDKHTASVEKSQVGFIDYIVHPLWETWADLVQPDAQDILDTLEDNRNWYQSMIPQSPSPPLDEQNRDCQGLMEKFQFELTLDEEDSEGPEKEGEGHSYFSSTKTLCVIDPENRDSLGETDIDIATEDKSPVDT
# Chain of Cytochrome P450 1A2 (Homo sapiens) (P05177 whole entry, looked up): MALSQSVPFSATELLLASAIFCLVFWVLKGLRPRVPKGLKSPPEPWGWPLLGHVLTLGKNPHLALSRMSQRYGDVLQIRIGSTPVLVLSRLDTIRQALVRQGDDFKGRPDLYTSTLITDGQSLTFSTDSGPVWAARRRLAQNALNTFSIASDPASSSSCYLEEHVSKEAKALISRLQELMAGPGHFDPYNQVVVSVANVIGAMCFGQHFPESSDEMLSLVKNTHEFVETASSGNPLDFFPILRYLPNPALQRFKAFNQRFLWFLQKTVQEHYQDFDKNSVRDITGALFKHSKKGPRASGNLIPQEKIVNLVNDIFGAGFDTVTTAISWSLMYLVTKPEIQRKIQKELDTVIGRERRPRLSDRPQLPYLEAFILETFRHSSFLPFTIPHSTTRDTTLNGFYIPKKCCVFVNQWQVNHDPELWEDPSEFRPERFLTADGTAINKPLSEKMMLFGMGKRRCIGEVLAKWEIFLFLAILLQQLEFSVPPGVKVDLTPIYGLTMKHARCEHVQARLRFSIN
# Chain of Glucocorticoid receptor (Homo sapiens) (P04150 whole entry, looked up, the tested form may be a part): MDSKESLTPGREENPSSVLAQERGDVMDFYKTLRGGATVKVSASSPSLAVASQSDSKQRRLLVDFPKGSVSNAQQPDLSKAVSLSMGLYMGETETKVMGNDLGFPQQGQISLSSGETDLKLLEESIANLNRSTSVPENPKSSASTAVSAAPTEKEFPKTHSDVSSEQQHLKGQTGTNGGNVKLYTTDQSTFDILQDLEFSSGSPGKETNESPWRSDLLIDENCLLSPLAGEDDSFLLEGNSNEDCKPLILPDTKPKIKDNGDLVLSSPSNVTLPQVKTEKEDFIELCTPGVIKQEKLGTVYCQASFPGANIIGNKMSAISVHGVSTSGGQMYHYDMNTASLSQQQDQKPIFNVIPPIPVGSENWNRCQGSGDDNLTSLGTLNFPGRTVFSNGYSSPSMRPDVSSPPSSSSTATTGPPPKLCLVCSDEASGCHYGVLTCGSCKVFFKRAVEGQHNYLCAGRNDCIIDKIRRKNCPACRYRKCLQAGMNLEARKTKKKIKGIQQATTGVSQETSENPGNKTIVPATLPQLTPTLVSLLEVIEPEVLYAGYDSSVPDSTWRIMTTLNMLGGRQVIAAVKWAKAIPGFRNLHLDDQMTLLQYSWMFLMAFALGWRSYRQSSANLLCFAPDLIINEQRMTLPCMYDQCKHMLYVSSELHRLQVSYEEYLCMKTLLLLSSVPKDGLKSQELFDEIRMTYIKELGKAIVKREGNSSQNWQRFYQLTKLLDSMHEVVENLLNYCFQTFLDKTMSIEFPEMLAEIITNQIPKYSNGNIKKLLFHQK
# Chain of Lysosomal acid glucosylceramidase (Homo sapiens) (P04062 whole entry, looked up): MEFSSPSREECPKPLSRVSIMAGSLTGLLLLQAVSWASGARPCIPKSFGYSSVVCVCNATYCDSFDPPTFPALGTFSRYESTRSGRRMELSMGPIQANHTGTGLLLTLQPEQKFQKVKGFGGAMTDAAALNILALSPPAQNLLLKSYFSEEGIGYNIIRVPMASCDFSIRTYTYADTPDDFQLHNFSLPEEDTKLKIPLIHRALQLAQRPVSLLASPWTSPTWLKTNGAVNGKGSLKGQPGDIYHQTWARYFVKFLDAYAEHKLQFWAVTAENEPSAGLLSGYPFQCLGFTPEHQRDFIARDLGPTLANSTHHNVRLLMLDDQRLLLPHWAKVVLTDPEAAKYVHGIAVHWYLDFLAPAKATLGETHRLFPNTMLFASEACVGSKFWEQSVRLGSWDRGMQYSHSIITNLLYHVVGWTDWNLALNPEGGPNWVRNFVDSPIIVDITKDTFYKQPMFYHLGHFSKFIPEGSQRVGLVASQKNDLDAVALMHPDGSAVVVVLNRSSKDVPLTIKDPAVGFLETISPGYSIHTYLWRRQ
# Chain of Cytochrome P450 3A4 (Homo sapiens) (P08684 whole entry, looked up): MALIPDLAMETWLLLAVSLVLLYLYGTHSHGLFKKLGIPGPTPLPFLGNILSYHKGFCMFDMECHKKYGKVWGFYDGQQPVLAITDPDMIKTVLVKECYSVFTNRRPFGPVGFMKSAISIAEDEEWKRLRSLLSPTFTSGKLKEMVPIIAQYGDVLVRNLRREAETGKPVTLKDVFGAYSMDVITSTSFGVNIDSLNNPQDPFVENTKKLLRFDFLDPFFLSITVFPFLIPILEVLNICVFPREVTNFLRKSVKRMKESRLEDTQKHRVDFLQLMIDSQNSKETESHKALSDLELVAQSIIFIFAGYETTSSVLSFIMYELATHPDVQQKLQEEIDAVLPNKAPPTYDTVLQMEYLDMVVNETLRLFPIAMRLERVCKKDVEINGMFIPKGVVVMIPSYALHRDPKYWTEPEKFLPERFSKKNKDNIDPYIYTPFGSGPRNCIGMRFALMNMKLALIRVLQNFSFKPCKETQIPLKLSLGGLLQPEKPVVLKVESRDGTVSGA
compound,measurement,setting,value
COc1ccc(C(=O)N2CCC3(CCCN(C(=O)Nc4cccc(C#N)c4)C3)CC2)cc1,Potency,[1],> 11.4 µM (inactive)
same,"activity change, negative = inhibition",[2],-23.2% (inactive)
same,Potency,[3],15.8 µM (active)
same,"activity, negative = inhibition",[4]; [16],8.74% (inactive)
same,Potency,[5],> 46 µM (inactive)
same,Potency,[6],inactive
same,Potency,[7],6.31 µM (active)
same,Potency,[8],inactive
same,"activity change, negative = inhibition",[9]; at 57.5 µM (top of the series),3.86% (inactive)
same,max response,[9]; [17],0.951%
same,max response,[9]; [18],7.45%
O=S(=O)(c1ccccc1)N1CCC[C@@]2(CCN(Cc3nccs3)C2)C1,Potency,[1],> 11.4 µM (inactive)
same,"activity change, negative = inhibition",[2],-10.5% (inactive)
same,Potency,[3],15.8 µM (active)
same,"activity change, negative = inhibition",[10],-1.46% (inactive)
same,"activity, negative = inhibition",[4]; [16],-1.53% (inactive)
same,Potency,[5],> 46 µM (inactive)
same,Potency,[6],inactive
same,Potency,[11],inactive
same,Potency,[7],3.16 µM (active)
same,Potency,[8],inactive
same,"activity change, negative = inhibition",[9]; at 57.5 µM (top of the series),0.281% (inactive)
same,max response,[9]; [17],10.8%
same,max response,[9]; [18],15.6%
Cc1cnc(CNc2ccnc(-c3ccc(N(C)C)cc3)n2)cn1,Potency,[1],> 11.4 µM (inactive)
same,"activity change, negative = inhibition",[2],8.41% (inactive)
same,Potency,[3],2.51 µM (active)
same,"activity change, negative = inhibition",[10],-1.95% (inactive)
same,Potency,[12],> 46 µM (inactive)
same,Potency,[5],> 46 µM (inactive)
same,Potency,[6],inactive
same,Potency,[11],inactive
same,Potency,[8],inactive
same,Potency,[13],inactive
same,outcome,[14],inactive
same,"activity change, negative = inhibition",[9]; at 57.5 µM (top of the series),8.28% (inactive)
same,max response,[9]; [17],-9.25%
same,max response,[9]; [18],1.54%
CC[C@@]12CCCN3CCc4c(n(c5ccccc45)C(=O)C1)[C@H]32,"activity, negative = inhibition",[4]; at 7.69 µM (top of the series),8.55% (inactive)
same,"activity, negative = inhibition",[4]; at 17.2 µM (top of the series),14.6% (inactive)
same,"activity change, negative = inhibition",[9]; at 25.7 µM (top of the series),-0.21% (inactive)
same,"activity, negative = inhibition",[15]; parasite line A,14.8% (inactive)
same,"activity, negative = inhibition",[15]; parasite line B,-2.22% (inactive)
CN1CCN(c2ncc3nc(-c4ccccc4)c(=O)n(CCC#N)c3n2)CC1,Potency,[1],> 11.4 µM (inactive)
same,Potency,[3],20 µM (active)
same,Potency,[12],> 9.22 µM (inactive)
same,Potency,[5],> 46 µM (inactive)
same,Potency,[6],inactive
same,Potency,[11],inactive
same,"activity change, negative = inhibition",[9]; at 57.5 µM (top of the series),6.29% (inactive)
same,max response,[9]; [17],19.8%
same,max response,[9]; [18],27.5%
O=C(c1ccco1)N1CCC2(CC1)CCN(c1ccncc1)CC2,Potency,[1],> 11.4 µM (inactive)
same,"activity, negative = inhibition",[4]; [16],11.2% (inactive)
same,Potency,[5],> 46 µM (inactive)
same,Potency,[6],inactive
same,Potency,[11],inactive
same,"activity change, negative = inhibition",[9]; at 57.5 µM (top of the series),3.95% (inactive)
same,max response,[9]; [17],-3.62%
same,max response,[9]; [18],0.777%
Cn1c(=O)c(-c2ccccc2)nc2cnc(N3CCNCC3)nc21,Potency,[1],> 11.4 µM (inactive)
same,Potency,[3],12.6 µM (active)
same,Potency,[12],> 9.22 µM (inactive)
same,Potency,[5],> 46 µM (inactive)
same,Potency,[6],inactive
same,Potency,[11],inactive
same,"activity change, negative = inhibition",[9]; at 57.5 µM (top of the series),5.44% (inactive)
same,max response,[9]; [17],18.4%
same,max response,[9]; [18],28.4%
